CRFR2-BP antag – CRF-BP/CRF-R2 complex antagonism; HEK293 CRF-R2/CRF-BP, CRF-induced calcium fluorescence; inhibition, % at 11.8 µM; 350,000 compounds, 0.59% hits; AID 588475;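 active means inhibition of the ligand-induced calcium signal above about 50% at the single tested concentration, limit read from the data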
FAS-TE inh – blocks the thioesterase domain of human fatty acid synthase; P49327; recombinant FAS-TE, OMFH fluorogenic substrate, fluorescence endpoint; inhibition, % at 15 µM; 360,000 compounds, 0.67% hits; AID 602261;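 active means compounds whose normalised, plate-corrected inhibition of enzyme fluorescence in the single-dose primary screen is 50% or more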;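 further: 0% = DMSO with enzyme and 100% = substrate without enzyme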
Target sequence (P49327 whole entry, looked up, the tested form may be a part): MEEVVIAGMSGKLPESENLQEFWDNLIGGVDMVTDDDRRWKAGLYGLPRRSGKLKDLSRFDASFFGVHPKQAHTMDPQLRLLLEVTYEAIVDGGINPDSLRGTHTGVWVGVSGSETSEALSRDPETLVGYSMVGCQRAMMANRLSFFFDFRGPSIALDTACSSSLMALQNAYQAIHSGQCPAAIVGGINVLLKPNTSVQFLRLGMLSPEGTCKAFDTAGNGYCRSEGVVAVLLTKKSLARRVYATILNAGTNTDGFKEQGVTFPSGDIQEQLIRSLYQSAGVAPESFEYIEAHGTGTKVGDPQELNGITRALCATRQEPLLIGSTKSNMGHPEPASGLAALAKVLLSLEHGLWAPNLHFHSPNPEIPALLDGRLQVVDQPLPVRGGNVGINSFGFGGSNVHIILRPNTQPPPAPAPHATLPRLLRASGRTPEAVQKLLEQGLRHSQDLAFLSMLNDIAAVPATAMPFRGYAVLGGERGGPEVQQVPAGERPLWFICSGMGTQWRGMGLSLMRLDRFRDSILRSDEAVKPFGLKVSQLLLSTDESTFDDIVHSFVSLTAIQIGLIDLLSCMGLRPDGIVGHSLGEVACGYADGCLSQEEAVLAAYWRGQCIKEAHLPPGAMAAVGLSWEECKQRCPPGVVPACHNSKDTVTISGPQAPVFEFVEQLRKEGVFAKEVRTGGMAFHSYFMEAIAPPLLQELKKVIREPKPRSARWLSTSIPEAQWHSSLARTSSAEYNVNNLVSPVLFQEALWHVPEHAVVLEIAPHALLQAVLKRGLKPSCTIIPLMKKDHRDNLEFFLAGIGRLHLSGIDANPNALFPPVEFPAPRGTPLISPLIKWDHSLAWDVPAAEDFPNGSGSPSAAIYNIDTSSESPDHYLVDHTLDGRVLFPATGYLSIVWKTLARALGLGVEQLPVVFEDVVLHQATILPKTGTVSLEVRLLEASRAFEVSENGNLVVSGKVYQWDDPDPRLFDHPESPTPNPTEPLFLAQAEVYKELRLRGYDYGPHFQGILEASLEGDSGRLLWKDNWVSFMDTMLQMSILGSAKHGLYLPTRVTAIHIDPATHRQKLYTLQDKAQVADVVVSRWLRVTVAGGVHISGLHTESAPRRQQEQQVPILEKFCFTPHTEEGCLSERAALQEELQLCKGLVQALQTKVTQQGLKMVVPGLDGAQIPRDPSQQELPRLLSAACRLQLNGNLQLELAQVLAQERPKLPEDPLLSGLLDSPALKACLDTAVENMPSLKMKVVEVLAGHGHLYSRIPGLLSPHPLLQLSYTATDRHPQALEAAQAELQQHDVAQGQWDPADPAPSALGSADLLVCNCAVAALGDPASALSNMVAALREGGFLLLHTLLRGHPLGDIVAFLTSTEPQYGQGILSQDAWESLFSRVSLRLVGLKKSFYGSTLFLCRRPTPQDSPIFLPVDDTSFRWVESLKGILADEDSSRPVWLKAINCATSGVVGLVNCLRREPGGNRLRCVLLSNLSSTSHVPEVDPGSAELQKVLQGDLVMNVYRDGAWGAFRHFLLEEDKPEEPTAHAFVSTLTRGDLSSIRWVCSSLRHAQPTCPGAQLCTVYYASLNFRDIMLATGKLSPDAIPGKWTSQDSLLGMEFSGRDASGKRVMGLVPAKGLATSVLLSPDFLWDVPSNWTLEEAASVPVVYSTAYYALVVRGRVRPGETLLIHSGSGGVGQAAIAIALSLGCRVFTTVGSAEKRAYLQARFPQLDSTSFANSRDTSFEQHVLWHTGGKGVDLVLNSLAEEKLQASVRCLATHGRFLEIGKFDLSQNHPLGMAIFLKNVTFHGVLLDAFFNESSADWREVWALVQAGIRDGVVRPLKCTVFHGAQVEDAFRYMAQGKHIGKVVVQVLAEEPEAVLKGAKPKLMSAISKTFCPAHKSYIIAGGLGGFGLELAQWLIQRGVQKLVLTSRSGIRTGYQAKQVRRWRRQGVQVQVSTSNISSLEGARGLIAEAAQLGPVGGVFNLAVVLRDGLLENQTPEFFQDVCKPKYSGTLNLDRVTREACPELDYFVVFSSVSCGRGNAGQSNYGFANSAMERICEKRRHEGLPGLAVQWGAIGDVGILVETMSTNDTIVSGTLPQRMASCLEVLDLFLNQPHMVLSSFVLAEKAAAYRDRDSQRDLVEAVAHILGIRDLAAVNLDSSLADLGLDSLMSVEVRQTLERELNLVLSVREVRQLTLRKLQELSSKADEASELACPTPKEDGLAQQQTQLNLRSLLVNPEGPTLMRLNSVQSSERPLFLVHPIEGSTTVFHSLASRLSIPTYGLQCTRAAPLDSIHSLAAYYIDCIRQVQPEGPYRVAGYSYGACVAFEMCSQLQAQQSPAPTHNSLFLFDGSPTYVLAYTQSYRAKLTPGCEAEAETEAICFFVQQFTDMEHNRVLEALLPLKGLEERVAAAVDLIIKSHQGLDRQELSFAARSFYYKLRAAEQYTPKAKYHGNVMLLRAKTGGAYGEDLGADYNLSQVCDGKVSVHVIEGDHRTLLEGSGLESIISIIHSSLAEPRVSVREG
aDG glyco act – alpha-DG glycosylation activation; Pro5-aDG cells, alpha-DG glycosylation AlphaScreen (IIH6); 0% Pro5, 100% B10-LARGE cell signal; activation, % at 10 µM; 360,000 compounds, 0.22% hits; AID 624168;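 active means activation of at least 8% versus controls, or a plate z-score of at least 8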;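 further: Pro5 are CHO cells carrying HIG-tagged alpha-DG that lacks glycosylation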
PfG6PD inh – PfG6PD (Plasmodium falciparum) enzyme inhibition | inhibition, % at 20 µM | AID 504690 | 350,000 compounds, 0.78% hits | PfGluPho enzyme, NADPH resazurin-diaphorase fluorescence;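 active means inhibition reaching at least a set limit at 20 µM in the primary screen, cut at about 59% in these data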;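 further: 0% = DMSO wells with substrate and 100% = DMSO wells lacking glucose-6-phosphate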
CRFR2-BP ag – CRF-BP/CRF-R2 complex agonism; HEK293 CRF-R2/CRF-BP, calcium dye fluorescence (FLIPR); percent of saturating CRF peptide response; 350,000 compounds, 0.46% hits; activation, % at 13.2 µM;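 active means activation of at least 50%, plus an integration ratio under a set limit after plate pattern correction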;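 further: plate controls were neutral control wells without compound for no effect and CRF at EC100 for full effect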
H9c2 protect – myocardial damage modulation in H9c2 cells; H9c2 cardiomyocytes, H2O2 injury protection, ATPLite, 2 h; protection from H2O2 cell death, % at 20 µM; 360,000 compounds, 0.63% hits;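 active means compounds giving at least 50% protection of heart cells from peroxide-induced death in the single-dose screen, raw or plate-pattern-corrected value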;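 further: 0% = DMSO wells with peroxide and 100% = DMSO wells without peroxide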
* = called active by the depositor. Compounds with a hit are over-represented: about 3.2% of the library has one in this group of screens.

Results for CC(C)(C)OC(=O)N1CCCN(C(=O)Nc2cccc(Cl)c2)CC1 ?
CRFR2-BP antag: 113.2*; FAS-TE inh: 5.5; aDG glyco act: 0.0; PfG6PD inh: 3.8; CRFR2-BP ag: 1.2; H9c2 protect: -1.4

Results for CCCCCOC(=O)NC1CCS(=O)(=O)C1 (stereo unspecified) ?
CRFR2-BP antag: -7.2; FAS-TE inh: -3.8; aDG glyco act: -0.2; PfG6PD inh: -11.9; CRFR2-BP ag: 13.3; H9c2 protect: 1.9

What do the screens show for `COc1ccc(C(=O)COc2ccccc2C(N)=O)cc1`?
CRFR2-BP antag: 3.2; FAS-TE inh: -1.1; aDG glyco act: 0.4; PfG6PD inh: 0.9; CRFR2-BP ag: -4.1; H9c2 protect: 69.2*

How did COc1ccc(N2CCN(C(=O)COC(=O)[C@@H](NC(=O)c3c(F)cccc3F)C(C)C)CC2)cc1 do in these assays?
CRFR2-BP antag: 0.0; FAS-TE inh: -5.2; aDG glyco act: -0.1; PfG6PD inh: 2.2; CRFR2-BP ag: 1.0; H9c2 protect: -1.2

How did COc1ccc(Cl)cc1NC(=O)c1[nH]c(C)c(C(C)=O)c1C do in these assays?
CRFR2-BP antag: 9.3; FAS-TE inh: -0.8; aDG glyco act: -0.1; PfG6PD inh: -11.2; CRFR2-BP ag: 2.2; H9c2 protect: 4.1

What do the screens show for `COc1ccc(OC)c(/C=N/NC(=O)c2cc3c(OC)cc(OC)cc3[nH]2)c1`?
CRFR2-BP antag: -41.5; FAS-TE inh: 22.7; aDG glyco act: 0.1; PfG6PD inh: -12.4; CRFR2-BP ag: -3.6; H9c2 protect: 50.8*

Results for CC(OC(=O)c1cc2c(ccc3ccccc32)oc1=O)c1nc2ccccc2s1 (stereo unspecified) ?
CRFR2-BP antag: 7.3; FAS-TE inh: 22.7; aDG glyco act: 0.0; PfG6PD inh: 6.2; CRFR2-BP ag: 0.3; H9c2 protect: 68.8*

What do the screens show for `COc1ccc(NC(=O)Cc2ccsc2)cc1S(=O)(=O)N1CCOCC1`?
CRFR2-BP antag: 11.6; FAS-TE inh: -7.4; aDG glyco act: 0.1; PfG6PD inh: 1.2; CRFR2-BP ag: -0.9; H9c2 protect: 5.2

How did C[C@H](CO)N1C[C@H](C)[C@@H](CN(C)C(=O)Nc2ccc(C(F)(F)F)cc2)Oc2c(NC(=O)Nc3ccccc3)cccc2C1=O do in these assays?
CRFR2-BP antag: -7.0; FAS-TE inh: 64.5*; aDG glyco act: 0.2; PfG6PD inh: 21.6; CRFR2-BP ag: 1.7; H9c2 protect: 14.0

Results for CCOc1ccc(N2CC(C(=O)NC(C)C)CC2=O)cc1 (stereo unspecified) ?
CRFR2-BP antag: -0.5; FAS-TE inh: -10.9; aDG glyco act: 0.1; PfG6PD inh: -15.5; CRFR2-BP ag: 1.9; H9c2 protect: 1.1

How did CC(=O)NC1=C(N(C)C2CCS(=O)(=O)C2)C(=O)c2ccccc2C1=O (stereo unspecified) do in these assays?
CRFR2-BP antag: 25.9; FAS-TE inh: -8.1; aDG glyco act: 3.9; PfG6PD inh: 97.3*; CRFR2-BP ag: 2.6; H9c2 protect: -11.0

What do the screens show for `Cc1ccc(S(=O)(=O)NNc2ccccc2)c(C)c1`?
CRFR2-BP antag: 1.1; FAS-TE inh: -10.1; aDG glyco act: 0.0; PfG6PD inh: 83.2*; CRFR2-BP ag: -0.2; H9c2 protect: 4.2

How did CCCCC12CN3CC(C)(CN(C1)C31C(=O)N(C)c3ccc(C)cc31)C2=O (stereo unspecified) do in these assays?
CRFR2-BP antag: -1.8; FAS-TE inh: -6.8; aDG glyco act: 0.0; PfG6PD inh: 1.5; CRFR2-BP ag: 3.2; H9c2 protect: -5.0

How did CCN(C(=O)CCc1nnc2ccc(N3CCC4(CC3)OCCO4)nn12)c1ccccc1 do in these assays?
CRFR2-BP antag: 51.8*; FAS-TE inh: -2.9; aDG glyco act: 0.0; PfG6PD inh: -6.3; CRFR2-BP ag: -0.3; H9c2 protect: 1.7

How did CC(C)(C)n1ncc2c(=O)n(Cc3cccc(Cn4cnc5c(cnn5C(C)(C)C)c4=O)c3F)cnc21 do in these assays?
CRFR2-BP antag: 42.0; FAS-TE inh: 55.4*; aDG glyco act: 5.0; PfG6PD inh: 8.3; CRFR2-BP ag: 4.1; H9c2 protect: -19.0

Results for CCOc1cc(NC(=O)C2CC2)c(OCC)cc1NC(=O)c1ccccn1 ?
CRFR2-BP antag: 8.2; FAS-TE inh: 9.2; aDG glyco act: -0.5; PfG6PD inh: 17.0; CRFR2-BP ag: -4.5; H9c2 protect: 52.7*

How did O=C(CC1C=Cc2ccccc2N1C(=O)c1ccccc1)c1ccccc1 (stereo unspecified) do in these assays?
CRFR2-BP antag: 32.2; FAS-TE inh: 21.7; aDG glyco act: 0.2; PfG6PD inh: -3.8; CRFR2-BP ag: -2.0; H9c2 protect: -9.6

Assay outcomes from PubChem.
